The whole screen tested about 39,000 compounds, of which about 500 (1.3%) were called active. The sample holds actives, similar compounds and a random draw of the others, so the mix is not that of the screen.

This test has as its system S. aureus RN4220. In words: growth inhibition call (relative growth <= 0.2). Conditions: 50 µM.
As to `COc1cc(Cl)ccc1Oc1ccc(Cl)cc1Cl`, the growth inhibition call was “inactive”.

For the molecule `CO[C@@H](CN(C)C(=O)Nc1ccc(C(F)(F)F)cc1)[C@@H](C)CN(Cc1ccccc1Cl)[C@@H](C)CO`, the growth inhibition call is “inactive”.

Take `C[C@@H]1CCCCO[C@H](CN(C)CC2CC2)[C@H](C)CN([C@@H](C)CO)C(=O)c2cc(NC(=O)Nc3ccc(C(F)(F)F)cc3)ccc2O1`: the growth inhibition call was “active”.

`CN(C)CC#Cc1ccc([C@H]2[C@@H](CO)N3C(=O)CN(C(=O)c4cccnc4)C[C@H]23)cc1`: the growth inhibition call was “inactive”.

Consider `C[C@@H]1CN([C@@H](C)CO)C(=O)Cc2cc(NC(=O)Cn3cnnn3)ccc2O[C@H]1CN(C)S(=O)(=O)c1ccc(Cl)cc1`, for which the growth inhibition call was “inactive”.

As to `C[C@@H]1CN([C@@H](C)CO)C(=O)c2cccc(NC(=O)c3ccc(-c4nccs4)cc3)c2O[C@@H]1CN(C)Cc1ccc(Cl)c(Cl)c1`, the growth inhibition call is “inactive”.

For the molecule `CC(C)NC(=O)NCC[C@H]1CC[C@H](NC(=O)CN(C)C)[C@@H](CO)O1`, the growth inhibition call is “inactive”.

`Cc1cc(=O)n2nc(CC(=O)NCCCn3c(C)cccc3=O)nc2[nH]1`: the growth inhibition call was “inactive”.

For `CON=C(C(=O)NC1C(=O)N2C(C(=O)[O-])=C(COC(C)=O)CSC12)c1csc(N)n1.[Na+]` (centres undefined), the growth inhibition call was “active”.

In the case of `C[C@@H]1CCCCO[C@@H](CN(C)C(=O)Nc2ccccc2)[C@@H](C)CN([C@H](C)CO)C(=O)c2cc(NC(=O)Cc3ccccc3)ccc2O1`, the growth inhibition call was “inactive”.

On to `O=C(C[C@@H]1CC[C@H]2[C@@H](COC[C@@H](O)CN2C(=O)Nc2ccc(Cl)cc2)O1)NCCc1ccncc1`, for which the growth inhibition call was “inactive”.

Consider `Cc1occc1CN`, for which the growth inhibition call was “inactive”.

For the molecule `CC[C@H]1OC(=O)C[C@@H](O)[C@H](C)[C@@H](O[C@@H]2O[C@H](C)[C@@H](O[C@H]3C[C@@](C)(O)[C@@H](O)[C@H](C)O3)[C@H](N(C)C)[C@H]2O)[C@@H](CC=O)C[C@@H](C)C(=O)/C=C/C(C)=C/[C@@H]1CO[C@@H]1O[C@H](C)[C@@H](O)[C@@H](OC)[C@H]1OC`, the growth inhibition call was “active”.

As to `Cc1cn([C@H]2C[C@H](O)[C@@H](CO)O2)c(=O)[nH]c1=O`, the growth inhibition call is “inactive”.

On to `C[C@@H]1CN([C@H](C)CO)C(=O)Cc2cc(NC(=O)CCCCCC(=O)Nc3ccccc3N)ccc2O[C@H]1CN(C)C(=O)Nc1ccc(F)cc1`, for which the growth inhibition call was “inactive”.

`COc1ccc(NC(=O)N(C)C[C@H]2OCCCC[C@@H](C)Oc3ccc(NC(=O)Nc4ccccc4)cc3C(=O)N([C@H](C)CO)C[C@H]2C)cc1`: the growth inhibition call is “inactive”.

Take `O=C(O)c1ccc(S(=O)(=O)N(Cc2ccc(OC(F)(F)F)cc2)c2ncc(C(F)(F)F)cc2Cl)cc1`: the growth inhibition call was “active”.

`C[C@H](CO)N1C[C@H](C)[C@H](CN(C)Cc2ccccc2C(F)(F)F)OCc2ccccc2-c2ccccc2C1=O`: the growth inhibition call was “inactive”.

As to `CCC(CC)c1nc(Nc2ccccc2)c2ccccc2n1`, the growth inhibition call is “active”.

On to `COC(=O)[C@@H]1N2C(=O)[C@@H](N3CC4=C[C@@H](C5CC5)n5c(=O)n(C)c(=O)n5[C@@H]4[C@@H]3[C@@H](O)Cc3ccccc3)[C@H]2SC1(C)C`, for which the growth inhibition call was “inactive”.

Take `C[C@@H]1CCCCO[C@H](CN(C)C(=O)Nc2cccc3ccccc23)[C@H](C)CN([C@@H](C)CO)C(=O)c2cc(NS(=O)(=O)c3ccc(Cl)cc3)ccc2O1`: the growth inhibition call was “inactive”.

As for `COc1ccc(C=CC(=O)c2ccc(O)cc2O)cc1`, the growth inhibition call was “inactive”.

On to `OC1OC(c2ccc(Cl)c(Cc3ccc(OC4CCOC4)cc3)c2)C(O)C(O)C1O` (centres undefined), for which the growth inhibition call is “inactive”.

Take `O=C(C[C@@H]1C[C@@H]2c3cc(NS(=O)(=O)c4ccc(F)cc4)ccc3O[C@@H]2[C@H](CO)O1)NCc1cccc(F)c1`: the growth inhibition call was “inactive”.

For the molecule `C[C@@H]1CN([C@H](C)CO)C(=O)c2cc(NS(=O)(=O)c3ccc(F)cc3)ccc2O[C@@H](C)CCCCO[C@H]1CN(C)C(=O)Nc1ccccc1`, the growth inhibition call is “inactive”.

For the molecule `Cc1noc(C)c1S(=O)(=O)Nc1ccc2c(c1)CC(=O)N([C@@H](C)CO)C[C@H](C)[C@H](CN(C)Cc1ccc(C(=O)O)cc1)O2`, the growth inhibition call is “inactive”.

Consider `C[C@@H]1CN([C@H](C)CN(C)C)C(=O)c2cc(NC(=O)Cc3cn(C)c4ccccc34)ccc2O[C@H]1CN(C)S(=O)(=O)c1ccc(Cl)cc1`, for which the growth inhibition call was “inactive”.

For the molecule `COc1ccc2c(c(Br)c(C(=O)O)n2CCCOc2cccc3ccccc23)c1-c1ccccc1C`, the growth inhibition call is “active”.

Regarding `Cl.Nc1ccn(C2OC(CO)C(O)C2(F)F)c(=O)n1` (centres undefined), the growth inhibition call was “active”.

`C[C@@H]1CN([C@@H](C)CO)C(=O)c2cc(NC(=O)Nc3ccc(C(F)(F)F)cc3)ccc2O[C@@H]1CN(C)C(=O)Nc1ccc2c(c1)OCO2`: the growth inhibition call is “inactive”.

Regarding `C[C@H]1CN([C@@H](C)CO)C(=O)c2cc(NC(=O)CCCN(C)C)ccc2O[C@H]1CN(C)Cc1ccc(C(=O)O)cc1`, the growth inhibition call was “inactive”.

Turning to `Cc1noc(C)c1NC(=O)Nc1cccc2c1O[C@@H](CN(C)C(=O)Nc1ccc(C(F)(F)F)cc1)[C@H](C)CN([C@@H](C)CO)C2=O`, the growth inhibition call is “active”.

`CO[C@@H]1CN(C)C(=O)c2ccc(NC(=O)C3CCCC3)cc2OC[C@@H](C)N(C(=O)Nc2ccc(C(F)(F)F)cc2)C[C@H]1C`: the growth inhibition call was “inactive”.

Take `NC(CO)C(=O)O` (centres undefined): the growth inhibition call was “inactive”.

As for `COCC#Cc1ccc([C@H]2[C@H](CO)N3C(=O)CN(C(=O)C4CCOCC4)C[C@@H]23)cc1`, the growth inhibition call was “inactive”.

With `CNC(=O)Cn1c(=O)c2c(OC)c(C)cnc2n(C)c1=O`, the growth inhibition call is “inactive”.

Consider `CO[C@@H]1CN(C)C(=O)c2cc(NC(=O)C3CC3)ccc2OC[C@@H](C)N(C(=O)Nc2ccc(C(F)(F)F)cc2)C[C@H]1C`, for which the growth inhibition call is “inactive”.

On to `O=C1OC(c2ccc(O)cc2)(c2ccc(O)cc2)c2ccccc21`, for which the growth inhibition call was “inactive”.

Regarding `O=C(C[C@H]1CC[C@@H]2[C@H](COC[C@@H](O)CN2C(=O)Nc2ccc(C(F)(F)F)cc2)O1)NCc1ccncn1`, the growth inhibition call is “inactive”.

For the origin of these results see the antibiotic and cytotoxicity screens of Wong et al. (2023).
